Assay results as given in PubChem BioAssay AID1159580 (chemical genetic matrix, 2015).
About 2,000 (36%) of roughly 5,500 compounds were called active. Roughly 18% stayed inconclusive and do not appear here. Some of the results follow. Values without a mark were called inactive. No stated cut-off is given here; in the data, active means normalized growth mostly below about 0.91 (no sharp cut-off); inconclusive means no clear call, values can overlap the other calls; inactive means mostly above about 0.92.

Test: chemical genetic growth profiling, strain panel (AID 1159580);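 further: tested at 20 µM; growth read once vehicle control cultures reached saturation at 30 °C; 1 = growth at the plate median or of vehicle wells; lower values mean less growth of the strain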
Conditions: S. cerevisiae deletion strains, growth OD
[1] = locus YAL040C, strain CLN3, hits give low values
[2] = locus YCL061C, strain MRC1 (second series), hits give low values
[3] = locus YDR150W, strain NUM1, hits give low values
[4] = locus YDR363W, strain ESC2, hits give low values
[5] = locus YER002W, strain NOP16, hits give low values
[6] = locus YNL175C, strain NOP13, hits give low values
[7] = locus YNL197C, strain WHI3, hits give low values
[8] = locus YNL224C, strain SQS1, hits give low values
[9] = locus YOR083W, strain WHI5 (second series), hits give low values

Row | Compound | normalized growth (locus YAL013W, strain DEP1, hits give low values) | normalized growth [1] | normalized growth [2] | normalized growth [3] | normalized growth [4] | normalized growth [5] | normalized growth (locus YGR078C, strain PAC10, hits give low values) | normalized growth (locus YGR229C, strain SMI1, hits give low values) | normalized growth (locus YJR075W, strain HOC1, hits give low values) | normalized growth (locus YMR263W, strain SAP30, hits give low values) | normalized growth (locus YNL128W, strain TEP1, hits give low values) | normalized growth [6] | normalized growth [7] | normalized growth [8] | normalized growth (locus YNL322C, strain KRE1, hits give low values) | normalized growth [9] | normalized growth (locus YNL153C, strain GIM3, hits give low values) | normalized growth (locus YPL055C, strain LGE1, hits give low values)
1 | Oc1cc2c(cc1O)CN(C(=S)NCCc1ccc(Cl)cc1)CCC2 | 0.609 (active) | 1.09 | 0.683 (active) | 0.656 (active) | 0.879 | 1 | 0.995 | 0.128 (active) | 0.718 (active) | 0.994 | 0.975 | 1 | 0.98 | 0.997 | 0.992 | 0.897 |  | 
2 | O=C(O)C1CCNCC1 |  | 1 | 0.998 | 1 | 0.964 | 0.995 |  |  |  |  |  | 0.992 | 0.992 | 0.997 |  | 1.01 | 1.01 | 1.01
